Measured values reported in PubChem BioAssay (NCI).
Compounds without any hit were thinned out: in the full panel of roughly 83,000, 20% have a hit.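 Activity criterion: percent growth below 10, measured after cells in 96-well plates were exposed to a single compound concentration for 48 hours.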 A number with no mark means an inactive call. The source made the active and inactive calls.

test system: KM12 colon; assay: NCI-60 one-dose screen, 48 h (100 = growth as untreated, 0 = no growth, -100 = all killed); settings: 10 µM unless noted

In the case of `NS(=O)(=O)c1ccc(N2N=C(c3cccs3)CC2c2ccccc2O)cc1` (stereo not drawn), the growth is reported as -15.8% (active).
`O=C(Nc1ccc(Oc2ccc(Nc3nc4ccccc4s3)cc2)cc1)Nc1ccc(Cl)c(C(F)(F)F)c1` was tested, and the growth was 0.448% (active).
`CCCc1n(Cc2ccc3ccccc3n2)cc[n+]1Cc1ccc2ccccc2c1` was tested, and the growth was -4.46% (active).
In the case of `C=C1NC(=O)C(C(C)CC)NC(=O)C2CSCC(NC(=O)CCC(=O)O)C(=O)NC(Cc3ccccc3)C(=O)NC(C)C(=O)NC(CC(C)CC)C(=O)NC(C(=O)NC(Cc3ccccc3)C(=O)N3CCCC3C(=O)N2)C(C)OC(=O)C(CO)NC(=O)C(C(O)COC)N(C)C(=O)C(C(C)C)NC(=O)C(CC(C)CC)NC1=O` (stereo not drawn), the growth is reported as 2.09% [6 µM] (active).
For `OC(c1cc2cc(Cl)ccc2c2cc(C(F)(F)F)ccc12)C1CCCCN1` (stereo not drawn), the growth was -90.9% (active).
`F` was tested, and the growth was 9.89% [6.87 mM] (active).
In the case of `OC(c1cc2c(Cl)cc(Cl)cc2c2cc(C(F)(F)F)ccc12)C1CCCCN1` (stereo not drawn), the growth is reported as -84.6% (active).
`COc1ccc(-c2cn(-c3cccc(C(=O)/C=C/c4ccc(O)c(OC)c4)c3)c(=O)[nH]2)cc1` was tested, and the growth was -58.7% (active).
For `Cc1ccc(Nc2nc(NCCO)c3ccccc3n2)cc1C`, the growth was 9.68% (active).

Going from `N#Cc1ccc(NC(=O)Nc2nc3ccc(OC(F)(F)F)cc3s2)cc1` to `CCc1ccc(Nc2cc(C)c3ccc(O)cc3n2)cc1`, the growth rises from 10.5% to 53.9%.

Going from `CC(=O)Nc1nonc1-c1nc2ccccc2n1Cc1ccc(C(C)(C)C)cc1` to `CN(C)c1ccc(/C=C(\C#N)c2nc3ccccc3n2C)cc1`, the growth falls from 69.3% to 26.2%.

Going from `Cc1nn(-c2ccc(Cl)cc2)c(=O)n1CCN1CCOCC1` to `Cc1nc2ccc(Nc3nc(N4CCOCC4)nc(N4CCN(C)CC4)n3)cc2n1Cc1ccccc1`, the growth rises from 81.3% to 93.2%.

First: O=C(O)Cn1ccc2ccccc21
Second: COc1ccc2nc(C)cc(Nc3ccccc3O)c2c1
The growth of the first is higher: 109% for the first, 86.9% for the second.

Compared with `SCc1ccc(CS)cc1`, `CCOC(=O)NNc1cccc(Cl)c1` is higher in growth: 114% for the first, 116% for the second.

First: Oc1ccc(-c2cnc(-c3ccccc3)[nH]2)c(O)c1
Second: NC(=O)Nc1ccc2ncnc(Nc3cccc(O)c3)c2c1
The growth of the first is higher: 102% for the first, 96.1% for the second.

Going from `Fc1cc(-c2nnc3sc(-c4ccc(Cl)cc4)nn23)c(Cl)cc1Cl` to `C=CCn1c(SCC(=O)Nc2ccc(C(=O)/C=C/c3ccc(Cl)cc3)cc2)nnc1-c1ccc(Cl)cc1`, the growth falls from 95.6% to 94.2%.

First: CCCOC(=O)C1c2cc3c(cc2CC(C)C1C(=O)OCCC)OCO3 (stereo not drawn)
Second: CCCc1cc2c(cc1CN(Cc1cc3c(cc1CCC)OCO3)C(=N)OCC)OCO2
The growth of the first is higher: 108% for the first, 92.8% for the second.

Going from `[Ag].[Ag].[NH-]S(=O)(=O)c1ccc(N=Nc2cc(N=Nc3ccc(S([NH-])(=O)=O)cc3)c3c(NC(=O)C(Cl)Cl)cccc3c2OC(=O)C(Cl)Cl)cc1.[c-]1nccs1.[c-]1nccs1` to `COc1ccc(-n2nc(C(=O)NCC(=O)Nc3nc4cc(OC)ccc4s3)c3ccccc3c2=O)cc1`, the growth falls from 80.9% to 18.2%.

Compared with `Fc1ccc(-c2nnc(N3CCOCC3)c3ccccc23)cc1`, `Clc1ccc2c(c1)-n1cccc1C(c1ccc3ccccc3c1)=NC2` is lower in growth: 109% for the first, 71.8% for the second.

First: N[C@@H](CO)C(=O)O
Second: O=C(C(=O)c1cccnc1)c1cccnc1
The growth of the first is lower: 102% for the first, 108% for the second.

First: COc1cc2c(cc1C)NC(=O)/C2=C\c1c[nH]c2ccccc12
Second: COc1ccc2c(c1)CCCC21C(=O)Nc2ccccc21 (stereo not drawn)
The growth of the first is lower: 24.3% for the first, 97.5% for the second.

Compared with `COc1ccc(C2C3CCc4ccccc4C3=NN2C(=O)c2cc(OC)c(OC)c(OC)c2)cc1O` (stereo not drawn), `CCCCn1c(-c2ccc(F)cc2)nc2cc(OC)c(OC)cc2c1=O` is lower in growth: 109% for the first, 95.8% for the second.

First: CC(C)(C)CC(C)(C)NCc1cc(C(C)(C)C)cc(CNC(C)(C)CC(C)(C)C)c1O
Second: CCC1CCc2nc3sc(C(=O)Nc4cccc(F)c4)c(N)c3cc2C1 (stereo not drawn)
The growth of the first is higher: 75% for the first, 41.3% for the second.

Work on `CCOC(C)(c1ccc(Cl)cc1)C1CCNCC1` (stereo not drawn) yielded a growth of 98.2%.
